In the supplement of paper PMC4723716 one finds viability index data, which are given here for 22 compounds.

± gives the uncertainty stated by the source. Over roughly 9,900 compounds, “viability index relative to DMSO control” has its median near 1; the lowest 2% begin near 0.85. The full list was thinned out, with the lowest values kept by preference.

The assay has as its system Plasmodium falciparum NF54 stage V gametocytes. Briefly: viability index relative to DMSO control (fraction); higher = less gametocyte killing. To be noted: 2.5 µM, library set: Broad Institute DOS, incubation time: 72 h. In a few lines: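 Gametocytes (P. falciparum NF54, stage V) were treated with compound at 2.5 µM for 72 hr at 37°C in low oxygen, in serum-free medium at 0.75% gametocytemia and 1.25% hematocrit. Counts of 20–70 µm2 red particles, taken from one field per well after MitoTracker Red CMXRos with saponin, were divided by the plate mean of solvent-only wells. This ratio is the viability index.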
Consider `COc1ccccc1NC(=O)N1C[C@H](O)COC[C@H]2O[C@H](CC(=O)NCCc3ccncc3)CC[C@@H]21`, for which the viability index came to 1.08 ± 0.062.
As for `O=C1CCC(=O)N[C@@H](c2ccccc2)C/C=C\CCN1`, the figure is 1.01 ± 0.087.
As for `COc1ccc(NC(=O)N2C[C@@H]3[C@H](c4ccccc42)[C@H](CO)N3Cc2ccccn2)cc1`, the figure is 0.993 ± 0.11; as for `CCCNC(=O)Nc1ccc2c(c1)OC[C@H](C)N(Cc1cncnc1)C[C@@H](C)[C@H](OC)CN(C)C2=O`, 0.989 ± 0.014.
Then `CO[C@H]1CN(C)C(=O)c2cc(NC(=O)C3CCCCC3)ccc2OC[C@H](C)N(Cc2cccnc2)C[C@H]1C`, with 1.037 ± 0.0049; and `Cc1noc(C)c1S(=O)(=O)N(C)C[C@@H]1OCc2cn(nn2)CCCC(=O)N([C@@H](C)CO)C[C@H]1C`, with 1.03 ± 0.014; and `Cc1ccc(S(=O)(=O)N(C)C[C@H]2Oc3cc(C#CC4CCCC4)ccc3S(=O)(=O)N([C@@H](C)CO)C[C@@H]2C)cc1`, with 0.705 ± 0.12.
The compound `C[C@H](CO)N1C[C@H](C)[C@@H](CN(C)S(=O)(=O)c2cn(C)cn2)Oc2cc(C#Cc3cccc(F)c3)ccc2S1(=O)=O` gave a viability index of 1.05 ± 0.09.
As for `C[C@H](CO)N1C[C@H](C)[C@H](CN(C)S(=O)(=O)c2cn(C)cn2)Oc2cc(C#Cc3cccc(F)c3)ccc2S1(=O)=O`, the figure is 0.9878 ± 0.0014.
On to `COc1cccc(-c2ccc3c(c2)[C@@H]2[C@@H](CCN2S(=O)(=O)c2cn(C)cn2)[C@@H](CO)N3)c1`, for which the viability index was 0.97 ± 0.14.
Then `COc1ccc(S(=O)(=O)Nc2ccc3c(c2)CC(=O)N([C@H](C)CO)C[C@@H](C)[C@H](CN(C)Cc2ccc(C(=O)Nc4ccccc4N)cc2)O3)cc1`, with 0.966 ± 0.1; and `COc1ccc(S(=O)(=O)Nc2ccc3c(c2)CC(=O)N([C@@H](C)CO)C[C@@H](C)[C@@H](CN(C)Cc2ccc(C(=O)Nc4ccccc4N)cc2)O3)cc1`, with 0.844 ± 0.012; and `COc1ccc(S(=O)(=O)Nc2ccc3c(c2)CC(=O)N([C@@H](C)CO)C[C@@H](C)[C@H](CN(C)Cc2ccc(C(=O)Nc4ccccc4N)cc2)O3)cc1`, with 0.836 ± 0.077.
As for `COc1ccc(S(=O)(=O)Nc2ccc3c(c2)CC(=O)N([C@H](C)CO)C[C@@H](C)[C@@H](CN(C)Cc2ccc(C(=O)Nc4ccccc4N)cc2)O3)cc1`, the figure is 0.956 ± 0.014; as for `COc1ccc(S(=O)(=O)Nc2ccc3c(c2)CC(=O)N([C@H](C)CO)C[C@H](C)[C@@H](CN(C)Cc2ccc(C(=O)Nc4ccccc4N)cc2)O3)cc1`, 1 ± 0.027; as for `COc1ccc(S(=O)(=O)Nc2ccc3c(c2)CC(=O)N([C@@H](C)CO)C[C@H](C)[C@@H](CN(C)Cc2ccc(C(=O)Nc4ccccc4N)cc2)O3)cc1`, 0.872 ± 0.11.
As for `COc1ccc(S(=O)(=O)Nc2ccc3c(c2)CC(=O)N([C@@H](C)CO)C[C@H](C)[C@H](CN(C)Cc2ccc(C(=O)Nc4ccccc4N)cc2)O3)cc1`, the figure is 0.993 ± 0.024.
In turn, `Cc1noc(C)c1S(=O)(=O)Nc1ccc2c(c1)CC(=O)N([C@H](C)CO)C[C@H](C)[C@H](CN(C)Cc1ccc(Oc3ccccc3)cc1)O2` registered a viability index of 0.981 ± 0.01.
Then `Cc1noc(C)c1S(=O)(=O)Nc1ccc2c(c1)CC(=O)N([C@@H](C)CO)C[C@H](C)[C@H](CN(C)Cc1ccc(Oc3ccccc3)cc1)O2`, with 0.923 ± 0.045.
Regarding `COc1ccc(S(=O)(=O)Nc2ccc3c(c2)CC(=O)N([C@H](C)CO)C[C@H](C)[C@H](CN(C)Cc2ccc(C(=O)Nc4ccccc4N)cc2)O3)cc1`, the viability index was determined as 0.766 ± 0.044.
Then `Cc1noc(C)c1S(=O)(=O)Nc1ccc2c(c1)CC(=O)N([C@@H](C)CO)C[C@@H](C)[C@@H](CN(C)Cc1ccc(Oc3ccccc3)cc1)O2`, with 0.851 ± 0.12.
As for `COc1ccc(S(=O)(=O)Nc2ccc3c(c2)CC(=O)N([C@@H](C)CO)C[C@@H](C)[C@H](CN(C)C(=O)Nc2c(C)noc2C)O3)cc1`, the figure is 0.986 ± 0.019.
